According to PubChem BioAssay AID624202 (National Center for Advancing Translational Sciences (NCATS), 2012):
Among all 380,000 compounds or so, about 4,000 (1.1%) were called active. Where a call stands in place of a potency, no number is given. Inconclusive results (about 3%) are left out. The call rests on the fitted dose curve; in most records, active means well fitted activation curve with a large enough effect; inconclusive means small, poorly fitted or top-dose-only effect; inactive means no such curve, though single readings can be large or run the other way. Many of the other results were omitted from the sample, so actives are more common in it than they were.

assay: qHTS Assay to Identify Small Molecule Activators of BRCA1 Expression; details: MCF7-BRCA1-FFLuc reporter, luminescence, 48 h; series mostly up to 46.1 µM; further: nearly all actives have a fitted effect of over 80% in size
Summary of the method: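 Cells: MCF7-BRCA1-FFLuc, 2000/well. Exposure: 48 h, 37 °C, 5% CO2. Read: luminescence, 15 min post-substrate. Controls: genistein 10 microM (maximal activation), DMSO (neutral).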
Potency means the concentration at half of the fitted maximal effect.

Structure (SMILES)	Potency
C=C1C=C(C)n2ncc(C(=O)Nc3ccccc3O)c2N1	inactive
Oc1ccc(Cl)cc1C1C=C(c2ccc3c(c2)OCO3)NC(c2c(F)cccc2Cl)N1 (stereo unspecified)	inactive
Cn1c(SCC(=O)N2CCCC2)nnc1-c1cccs1	inactive
O=C(Cc1ccc(F)cc1)N/N=C/c1ccc2c(c1)OCO2	3.98 µM (active)
CCOC(=O)CSc1nnc(CNc2ccc(F)cc2)o1	inactive
CN(C)c1ccc(C(CC(=O)O)C(=O)O)cc1 (stereo unspecified)	inactive
CCN(c1cccc(C)c1)S(=O)(=O)c1ccc(-c2coc(C)n2)cc1	inactive
CC1=C(C(=O)OCc2ccc(C)cc2)C(c2ccccc2Cl)CC(=O)N1 (stereo unspecified)	inactive
N#Cc1cccc(CSc2ncnc(N)n2)c1	inactive
Cn1c(=O)c2sccc2n2c(CCC(=O)NCc3ccccc3Cl)nnc12	inactive
CCCCn1c(CNC(=O)C23CC4CC(CC(C4)C2)C3)nnc1SCC(=O)Nc1ccc(C)cc1	inactive
O=C(COc1ccccc1F)OCc1cc(=O)n2nc(C3CCCCC3)sc2n1	inactive
COc1ccc(NC(=O)c2cnc(Nc3ccc(C)c(Cl)c3)c3ccccc23)cc1OC	inactive
CCC(CC)NC(=O)CSc1nnc(-c2c[nH]c3ccccc23)o1	inactive
Cc1nc(-c2ccccc2)sc1C(=O)/C=C/N(C)C	11.2 µM (active)
CCOC(=O)c1ccc(NC(=O)c2csc3c2CCCCC3)cc1	inactive
COc1ccccc1Nc1ncc(C(C)=O)c(C)n1	10 µM (active)
O=C(CCC(=O)c1cccs1)NC1CCCCCC1	inactive
O=C(/C=C/c1cn(CC(O)CN2CCc3ccccc32)c2ccccc12)c1ccc(Br)cc1 (stereo unspecified)	inactive
CCN(CC)S(=O)(=O)c1ccc(-c2cn3ccc(C)cc3n2)cc1	3.55 µM (active)
O=C(Cc1c[nH]c2ccccc12)N/N=C/c1cccc(F)c1	inactive
CCCCCN1CC(O)=C(c2nc(-c3ccc(Cl)cc3)cs2)C1=N	inactive

Structure (SMILES)	Potency
Cc1ccccc1CSc1nnc(CCCCCNC(=O)OC(C)(C)C)o1	inactive
CSCCC(NC(=O)c1ccco1)C(=O)Nc1cc(C)ccn1 (stereo unspecified)	inactive
O=C(NCCC1=CCCCC1)c1ccc2c(c1)N(Cc1ccccc1F)C(=O)c1ccccc1S2(=O)=O	inactive
Cc1c(CCO)sc[n+]1CC(=O)c1ccc2ccccc2c1	inactive
COc1cccc(CNC(=O)c2ccc3c(Cl)c4c(nc3c2)CCCC4)c1	inactive
Cc1ccc(CCNC(=O)Cn2c(-c3cccs3)cc3cc(F)ccc32)cc1	inactive
CC(=O)Nc1ccc2nc(SCCOc3cc(C)cc(C)c3)sc2c1	inactive
CCc1ccc2nc(Nc3ncc(C(C)=O)c(C)n3)nc(C)c2c1	inactive
COC(=O)c1ccc(CSc2nncn2N)cc1	inactive
COc1ccc(COC(=O)c2n[nH]c3ccccc23)cc1F	14.1 µM (active)
CSc1n[nH]c(-c2ccco2)n1	inactive
O=C(NC1CCN(Cc2ccccc2)CC1)c1ccc(Cn2c(=O)c3ccccc3n(Cc3cccc(F)c3)c2=O)cc1	inactive
CCOC(=O)c1ccc(NC(=O)CCn2cnnn2)cc1	inactive
CC(OC(=O)CNC(=O)c1ccc(Cl)c([N+](=O)[O-])c1)C(=O)NCc1ccco1 (stereo unspecified)	inactive
CCN(CC)c1ccc(C(=O)OCC(=O)c2ccco2)cc1	8.91 µM (active)
Cc1ccc(NC(=O)c2ccco2)cc1	7.94 µM (active)
O=C(CSc1nc2ccccc2o1)N/N=C/c1ccccc1C(=O)O	inactive
CC(NC(=S)Nc1ccc(OC(F)F)cc1)c1ccc(F)cc1 (stereo unspecified)	inactive
Cc1ccc(-n2nnnc2CNC(=O)c2ccccc2C)cc1C	inactive
COc1ccc(-c2nc(=N)sn2-c2ccccc2)cc1	inactive
CN(C)c1ccc(/C=N\Nc2ccc([N+](=O)[O-])cc2[N+](=O)[O-])cc1Cl	inactive
Cc1ccc(NC(=O)c2cc3ccccc3o2)cc1	12.6 µM (active)

Structure (SMILES)	Potency
Cc1ccc(NC(=O)Nc2ccccc2)c(Br)c1	1.58 µM (active)
COc1ccc(CCNc2nc(-c3ccc(F)cc3)cc(C(F)(F)F)n2)cc1OC	inactive
Cc1ccc(-c2nnc(CN3CCN(C)CC3)o2)cc1	inactive
Cn1c(=O)c2c(-c3ccccc3Br)n(Cc3ccccc3)cc2n(C)c1=O	inactive
C/C(=N\NC(=S)NC1CCCCC1)c1ccc(C)o1	inactive
Cc1cc(N2CCN(c3cccc(C(F)(F)F)c3)CC2)n2nc(-c3ccccc3)nc2n1	inactive
COc1ccc(/C=C/C(=O)Nc2ccc(C34CC5CC(CC(O)(C5)C3)C4)cc2)cc1OC	inactive
CCc1nnc(NC(=O)/C=C/c2ccc(C)o2)s1	11.2 µM (active)
CCC(C)N(c1ccc(/C=C/c2ccnc3ccccc23)cc1)C(C)CC (stereo unspecified)	inactive
COc1ccc(NC(=O)Nc2ccc3nsnc3c2)cc1	2.51 µM (active)
CC(=O)c1ccc(NC(=S)NC(=O)CC(C)C)cc1	7.94 µM (active)
Cc1[nH]c2ccccc2c1SCC(=O)Nc1nccs1	inactive
CCCN(CCC)C(=O)C(Cc1ccccc1)NS(=O)(=O)c1ccc2c(c1)c(=O)n(C)c(=O)n2C (stereo unspecified)	inactive
COc1cc2nc(Cl)nc(NC3CC3)c2cc1OC	inactive
O=C(Cc1cccc2ccccc12)Nc1ccc2oc(-c3ccccc3)nc2c1	11.2 µM (active)
CC(Sc1nncn1C)C(=O)NCCC1=CCCCC1 (stereo unspecified)	inactive
Cc1ccc(C)c(N2CCN(C(=O)CCc3nc(-c4cccc(C(F)(F)F)c4)no3)CC2)c1	inactive
COc1cccc(CNCc2c(C(=O)O)n(Cc3ccc(C)cc3)c3cc(C)ccc23)c1OC	inactive
CCC(CC)c1nnc(NC(=O)C2=COCCO2)s1	10 µM (active)
COc1cc2nc(SCC(=O)Nc3ccccc3F)n3nc(-c4ccccc4)nc3c2cc1OC	inactive
COc1ccc(-c2cc(NCc3ccc(F)cc3)n3cnnc3n2)cc1	inactive
CCOc1ccc(N2CC(C(=O)NCc3ccccn3)CC2=O)cc1 (stereo unspecified)	inactive

Structure (SMILES)	Potency
COc1ccc(C(=O)CSc2nnnn2C)c(OC)c1	inactive
O=C(/C=C/c1ccc(N2CCOCC2)cc1)c1ccccc1	3.16 µM (active)
CC(=O)c1ccc(NC(=O)c2nc3nc(C)cc(C(F)F)n3n2)cc1	inactive
COc1cccc(CNC(=O)c2n[nH]c3ccccc23)c1	11.2 µM (active)
CCCCCn1c(=O)[nH]c2cc(C(=O)Nc3ccc(F)cc3)ccc2c1=O	inactive
CCOc1ccc(OCC)c(NS(=O)(=O)c2ccc3[nH]c(=O)ccc3c2)c1	inactive
CCOc1ccc(S(=O)(=O)N(CC(=O)NCCSCc2ccc(C)cc2)c2ccccc2)cc1	inactive
COc1ccc(-n2c(C)nc3c(cnn3-c3ccc(F)cc3)c2=O)cc1	inactive
NS(=O)(=O)c1ccc(CCNC(=O)c2ccc(Cl)cc2[N+](=O)[O-])cc1	inactive
COc1ccc(N(CC(=O)NC(C)(C)C)C(=O)c2ccco2)cc1	inactive
COc1cc(C(=O)Nc2ccc(-n3c(C)nc4ccccc4c3=O)cc2)cc(OC)c1OC	inactive
CC(=O)Nc1cccc(-c2cnc3ccccc3n2)c1	3.98 µM (active)
CCCCCn1c(CCCNC(=O)c2ccccc2OC)nc2ccccc21	inactive
COC(=O)c1ccc(Cn2c(SCC(=O)N(C)c3ccccc3)nc3ccccc32)cc1	inactive
CN1CCN(/[N+]([O-])=N/Oc2ccc([N+](=O)[O-])cc2[N+](=O)[O-])CC1	inactive
C/C(N)=C(/C#N)C(=O)COC(=O)c1cc(-c2cccc(Br)c2)nc2ccccc12	inactive
Cc1ccccc1CN1CCC(CNC(=O)c2c(C)oc3ncnc(N4CCCCC4)c23)CC1	inactive
COc1ccccc1N1CCN(C(=O)C2CCN(S(=O)(=O)c3c(C)noc3/C=C/c3ccc(C)cc3)CC2)CC1	inactive
COc1cccc(NC(=O)CN(C)C(C)C(=O)Nc2ccc(C#N)cc2)c1 (stereo unspecified)	inactive
N/C(=N\OC(=O)CC1CCCCC1)c1ccccc1	inactive
O=C(Cn1ncc(N2CCCC2)c(Br)c1=O)c1ccc(Cl)cc1	1.41 µM (active)
CCCc1ccc(OCc2ccc(C(=O)N/N=C/c3cccc([N+](=O)[O-])c3)o2)c(OC)c1	inactive

Structure (SMILES)	Potency
COc1ccc(NC(=O)CCNS(=O)(=O)c2ccc3c(c2)CCCC(=O)N3)cc1Cl	inactive
Cn1c(=O)c2c(nc(Oc3ccc(C#N)cc3)n2Cc2ccc(Cl)cc2Cl)n(C)c1=O	inactive
Cc1ccc(C(=O)O/N=C(\N)c2ccccn2)cc1Cl	inactive
COc1ccc(S(=O)(=O)NCc2cccn2Cc2cccc(C)c2)cc1Cl	inactive
CCOc1ccc(NC(=O)Cn2c(C)ccc(C#N)c2=O)cc1	inactive
Cc1ccc(/C=N/NC(=S)NC2CCCCC2)o1	4.47 µM (active)
Cc1ccc(NC(=S)NC2CCCC2)cc1	10 µM (active)
COc1ccc(-c2nn3c(=O)cc(CN4CCN(C(=O)c5ccc(OC)c(OC)c5)CC4)nc3s2)cc1	inactive
CCn1cc2nc(SCc3cccc(F)c3)n(CCc3ccccc3)c(=O)c2n1	inactive
COc1cc(OC)cc(C(=O)Nc2c(C(=O)Nc3ccc(F)cc3)oc3ccccc23)c1	inactive
Cc1[nH]c2ccccc2c1C(c1ccccc1)c1cccs1 (stereo unspecified)	inactive
COC(=O)C1=C(c2ccccc2)c2ccccc2S(=O)(=O)N1CC(=O)Nc1ccccc1C(F)(F)F	inactive
COc1ccc(CCn2cc3c(c2-c2ccc(Br)cc2)c(=O)n(C)c(=O)n3C)cc1OC	inactive
COc1ccccc1CNS(=O)(=O)c1cc(Br)cc2c1N(C(C)=O)C(C)C2 (stereo unspecified)	inactive
CCCC(=O)N1CCN(c2nc3c(OC)ccc(C)c3s2)CC1	inactive
CCOC(=O)Cn1c(=O)n(-c2ccccc2OC)c2nc(-c3cccc(F)c3)nc(C(N)=O)c21	inactive
COc1ccc(-c2nnc(SCC(=O)Nc3ccccc3C)o2)cc1OC	inactive
CCc1c(C)sc(NC(=O)c2cccs2)c1C(N)=O	3.55 µM (active)
